Laboratory results from PubChem BioAssay (Tox21).
Results filed as inconclusive are left out. Entries that show only a call come without a potency. Active and inactive are the calls of the source. Unless noted, calls come from the whole dose curve.

Assays:
[1] = Nuclear factor erythroid 2-related factor 2/antioxidant responsive element (Nrf2/ARE) small molecule agonists: qHTS cell viability counter screen in human keratinocytes (AID 1919968; active = well fitted curve in the direction sought with a large enough effect in the repeat runs; an effect the other way counts as inactive or inconclusive; note: nearly all actives have a fitted effect of over 55% in size; note: potency is the fitted concentration of half-maximal effect); conditions: KeratinoSens HaCaT ARE cells viability, CellTiter-Fluor, 24 h; series mostly up to 92.4 µM
In short: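 Fluorescence read-out from CellTiter-Fluor after 1 h at 37 C. Wells held HaCaT-derived ARE-luciferase reporter cells (1,500/well) treated 23 h with DMSO-dissolved compounds. Run in the same wells as the luciferase agonist read.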

[2] = molecular target: Gonadotropin-releasing hormone receptor (Homo sapiens) (UniProt P30968); assay: Human gonadotropin-releasing hormone receptor (GnRHR) small molecule agonists, calcium flux assay in GnRHR-HEK293 cells (AID 1920063); conditions: calcium flux fluorescence, agonist mode; series mostly up to 57.6 µM; note: nearly all actives have a fitted effect of over 35% in size
In short: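 Calcium-dye fluorescence, Ex/Em=480/540, recorded every 1 sec over 3 min after compound addition to GnRHR-HEK293 cells. Cells had been seeded 18 hours earlier and dye-loaded for 1 hour at 37 C. Fifteen concentrations, triplicates.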

[3] = molecular target: KiSS-1 receptor (Homo sapiens) (UniProt Q969F8); assay: Human kisspeptin (KISS1R) small molecule agonists, calcium flux assay in KISS1R-HEK293 cells (AID 1920064; active = well fitted curve in the direction sought with a large enough effect in the repeat runs; an effect the other way counts as inactive or inconclusive); conditions: KISS1R-HEK293, calcium flux fluorescence, agonist; series mostly up to 76.8 µM
In short: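 Calcium flux read-out: kinetic fluorescence at Ex/Em=480/540, 1 s intervals over 3 min, after pin-tool compound addition to dye-loaded KISS1R-HEK293 cells. Fifteen concentrations, triplicates.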

[4] = G protein-coupled receptor (GPCR) small molecule agonists, calcium flux assay: HEK293 wild type cell line counter screen (AID 1920065); conditions: HEK293 WT calcium flux, fluorescence, agonist mode; series mostly up to 57.6 µM
In short: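 Agonist mode; 18 h seeding at 37 C, 1 h dye load at 37 C; compounds pinned from DMSO, ATP as positive control; kinetic fluorescence 480/540 nm, 3 min, 1 s reads; 15 concentrations, triplicate.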

[5] = p53 small molecule agonists, cell-based qHTS assay with human liver microsomes (AID 1963577); conditions: HCT-116 p53RE-bla with human liver microsomes, ratio, 16 h; series mostly up to 66 µM
In short: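 Compounds act here after metabolic activation: human liver microsomes and NADPH, both at 0.5 mg/mL final, were co-added to p53RE-bla cells. Incubation ran 16 h at 37 C, followed by LiveBLAzer detection.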

[6] = p53 small molecule agonists, cell-based qHTS assay with rat liver microsomes (AID 1963578); conditions: HCT-116 p53RE-bla, beta-lactamase ratio, 16 h; series mostly up to 66 µM
In short: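 Read-out is beta-lactamase reporter fluorescence (LiveBLAzer, 2 h, room temperature, dark) in p53RE-bla cells treated 16 h at 37 C with compound, rat liver microsomes and NADPH, both 0.5 mg/mL final.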

[7] = p53 small molecule agonists, cell-based qHTS assay with rat liver microsomes: qHTS cell viability counter screen (AID 1963580); conditions: p53RE-bla HCT-116 + rat microsomes, ATP viability, 16 h; series mostly up to 66 µM; note: nearly all actives have a fitted effect of over 45% in size
In short: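 Rat liver microsome (0.5 mg/mL final) and NADPH (0.5 mg/mL final) co-incubation with compounds for 16 h at 37 C on HCT-116 p53RE-bla cells; cytotoxicity taken from intracellular ATP luminescence.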

[8] = p53 small molecule agonists, cell-based qHTS assay: qHTS cell viability counter screen (AID 1963581); conditions: p53RE-bla HCT-116 viability, ATP luminescence, 16 h; series mostly up to 66 µM; note: nearly all actives have a fitted effect of over 45% in size
In short: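 Cytotoxicity read-out: ATP-based luminescence (CellTiter-Glo, 30 min RT) measured in the same wells as the p53 reporter assay, HCT-116 p53RE-bla cells, 16 h compound exposure at 37 C.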

[9] = molecular target: 5-hydroxytryptamine receptor 2A (Homo sapiens) (UniProt P28223); assay: 5-hydroxytryptamine receptor 2A (HTR2A) small molecule agonists, cell-based qHTS assay (AID 1963587); conditions: HTR2A-CHO cells, calcium flux fluorescence, agonist mode; series mostly up to 76.8 µM; note: nearly all actives have a fitted effect of over 30% in size
In short: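 Kinetic calcium-flux fluorescence (2 min, 1 sec intervals) after compound addition in agonist mode. HTR2A-CHO cells were cultured 18 h, then dye-loaded 1 h at 37 C.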

[10] = molecular target: Muscarinic acetylcholine receptor M1 (Homo sapiens) (UniProt P11229); assay: Cholinergic receptor muscarinic 1 (CHRM1) small molecule antagonists, cell-based qHTS assay (AID 1963588); conditions: CHRM1-CHO antagonist mode, calcium flux fluorescence; series mostly up to 61.5 µM; note: nearly all actives have a fitted effect of over 40% in size
In short: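 Compounds were tested at 15 concentrations in three independent runs. Dye-loaded CHRM1-CHO cells were exposed 5 min at room temperature before stimulation by acetylcholine added at 50nM. Intracellular calcium was read kinetically on FDSS for 3 min.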

[11] = molecular target: Muscarinic acetylcholine receptor M1 (Homo sapiens) (UniProt P11229); assay: Cholinergic receptor muscarinic 1 (CHRM1) small molecule agonists, cell-based qHTS assay (AID 1963589); conditions: CHRM1-CHO cells, agonist mode, calcium flux fluorescence; series mostly up to 76.8 µM; note: nearly all actives have a fitted effect of over 35% in size
In short: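 Calcium flux read-out: kinetic fluorescence at 1 sec intervals after pin-tool compound addition to dye-loaded CHRM1-CHO cells (human M1). Agonist mode; 15 concentrations tested in triplicate independent runs.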

[12] = molecular target: Beta-2 adrenergic receptor (Homo sapiens) (UniProt P07550); assay: Adrenergic beta2 receptor (ADRB2) small molecule antagonists, cell-based qHTS assay (AID 1963592); conditions: CHO-ADRB2 cells, isoproterenol-stimulated cAMP HTRF ratio, 0.5 h; series mostly up to 92.4 µM; note: nearly all actives have a fitted effect of over 50% in size; note: potency is the fitted concentration of half-maximal effect
In short: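 Assay format: CHO-ADRB2 cells, 18-20hr seeding at 37C/5% CO2, then compound plus 1nM isoproterenol agonist mix for 0.5hr RT. Homogeneous time-resolved fluorescence cAMP detection after 1hr, expressed as 665/615 nm ratio.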

[13] = molecular target: Beta-2 adrenergic receptor (Homo sapiens) (UniProt P07550); assay: Adrenergic beta2 receptor (ADRB2) small molecule agonists, cell-based qHTS assay (AID 1963593); conditions: CHO-ADRB2 cells, cAMP HTRF, 30 min; series mostly up to 42.5 µM;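 note: CHO cells stably overexpressing human ADRB2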
In short: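 CHO cells stably over-expressing ADRB2 were plated overnight at 37C, then dosed with compounds plus a stimulation mix containing 100uM IBMX and 25uM Ro-20-1724 for 0.5hr at room temperature. cAMP was measured by HTRF competition, 1hr.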

[14] = molecular target: D(2) dopamine receptor (Homo sapiens) (UniProt P14416); assay: Dopamine D2 receptor (DRD2) small molecule agonists, cell-based qHTS assay (AID 1963594); conditions: HEK293-DRD2 cAMP HTRF, agonist mode, 30 min; series mostly up to 92.4 µM; note: nearly all actives have a fitted effect of over 35% in size
In short: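 cAMP accumulation in DRD2-HEK293 cells measured by HTRF after 1 h detection; compounds added 10 min before NKH477 (200nM […]) forskolin-analogue stimulation, 30 min at room temperature, with Ro20-1724 present at 0.1 mM final.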

[15] = molecular target: D(2) dopamine receptor (Homo sapiens) (UniProt P14416); assay: Dopamine D2 receptor (DRD2) small molecule antagonists, cell-based qHTS assay (AID 1963595; active = well fitted inhibition curve with a large enough effect in the signal ratio in the repeat runs, with a control signal flat; the % refers to the signal ratio); conditions: HEK293-DRD2 cAMP HTRF antagonist mode; series mostly up to 92.4 µM
In short: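 In this cell-based antagonist screen, compounds act for 10 min at room temperature before a 30 min challenge with 12 nM quinpirole and 200 nM NKH477. cAMP is quantified by HTRF competition in DRD2-HEK293 cells containing 0.1 mM Ro20-1724.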

[16] = molecular target: 5-hydroxytryptamine receptor 2A (Homo sapiens) (UniProt P28223); assay: 5-hydroxytryptamine receptor 2A (HTR2A) small molecule antagonists, cell-based qHTS assay (AID 1963586); conditions: HTR2A-CHO cells, DOI-induced calcium flux, fluorescence; series mostly up to 61.5 µM; note: nearly all actives have a fitted effect of over 45% in size; note: potency is the fitted concentration of half-maximal effect
In short: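 CHO cells stably expressing human HTR2A were plated for 18 h at 37 C, then loaded with calcium dye for 1 h. Compounds were preincubated 5 min at room temperature before DOI (4 nM solution) was added. Kinetic fluorescence was read for 3 min.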

[17] = p53 small molecule agonists, cell-based qHTS assay with human liver microsomes: qHTS cell viability counter screen (AID 1963579); conditions: p53RE-bla HCT-116 viability, ATP luminescence, 16 h, HLM; series mostly up to 66 µM; note: nearly all actives have a fitted effect of over 45% in size
In short: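 Cells carrying the p53 response-element beta-lactamase reporter are treated for 16 h at 37 C with test compounds in the presence of human liver microsomes and NADPH (both 0.5 mg/mL final); ATP-based CellTiter-Glo luminescence then reports viability.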

[18] = p53 small molecule agonists, cell-based qHTS assay (AID 1963582; active = well fitted activation curve with a large enough effect in the signal ratio in the repeat runs, not every such curve was filed as active; the % refers to the signal ratio); conditions: HCT-116 p53RE-bla reporter, beta-lactamase FRET ratio, 16 h; series mostly up to 66 µM
In short: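 Fluorescence intensity read-out of a beta-lactamase reporter under a p53 response element. Cells were exposed to DMSO-dissolved compounds for 16 h at 37 C, then developed with FRET substrate for 2 h at RT.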

[19] = cAMP Responsive Elements (CRE) small molecule agonists, cell-based qHTS assay (AID 1963590); conditions: CRE-bla HEK293T, beta-lactamase FRET ratio, 3 h; series mostly up to 92.4 µM
In short: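 Beta-lactamase reporter readout: LiveBLAzer B/G FRET substrate, 2 h at room temperature, added after 3 h compound treatment of CRE-bla HEK 293T cells at 37 C/5% CO2.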

[20] = cAMP Responsive Elements (CRE) small molecule antagonists, cell-based qHTS assay (AID 1963591; active = well fitted inhibition curve with a large enough effect in the signal ratio in the repeat runs, not every such curve was filed as active; the % refers to the signal ratio); conditions: CRE-bla HEK293T, beta-lactamase FRET ratio; series mostly up to 92.4 µM
In short: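 HEK293T CRE-bla; 18 h preincubation; compound pin-transfer; NKH477 0.25 uM final, 3 h, 37 C; LiveBLAzer FRET substrate 2 h RT.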

Sequence of Beta-2 adrenergic receptor (Homo sapiens) (P07550 whole entry, looked up): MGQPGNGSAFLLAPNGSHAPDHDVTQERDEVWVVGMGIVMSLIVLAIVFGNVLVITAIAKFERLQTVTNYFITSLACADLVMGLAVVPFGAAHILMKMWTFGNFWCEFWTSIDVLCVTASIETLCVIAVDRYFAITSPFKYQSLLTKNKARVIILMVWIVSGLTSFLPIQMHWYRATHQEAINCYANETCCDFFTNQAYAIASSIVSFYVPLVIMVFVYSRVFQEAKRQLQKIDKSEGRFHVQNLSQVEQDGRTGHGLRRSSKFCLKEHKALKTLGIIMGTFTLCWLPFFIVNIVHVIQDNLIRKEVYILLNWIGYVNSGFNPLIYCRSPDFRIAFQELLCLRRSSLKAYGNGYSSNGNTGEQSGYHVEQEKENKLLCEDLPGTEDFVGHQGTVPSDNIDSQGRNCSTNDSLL
Sequence of 5-hydroxytryptamine receptor 2A (Homo sapiens) (P28223 whole entry, looked up): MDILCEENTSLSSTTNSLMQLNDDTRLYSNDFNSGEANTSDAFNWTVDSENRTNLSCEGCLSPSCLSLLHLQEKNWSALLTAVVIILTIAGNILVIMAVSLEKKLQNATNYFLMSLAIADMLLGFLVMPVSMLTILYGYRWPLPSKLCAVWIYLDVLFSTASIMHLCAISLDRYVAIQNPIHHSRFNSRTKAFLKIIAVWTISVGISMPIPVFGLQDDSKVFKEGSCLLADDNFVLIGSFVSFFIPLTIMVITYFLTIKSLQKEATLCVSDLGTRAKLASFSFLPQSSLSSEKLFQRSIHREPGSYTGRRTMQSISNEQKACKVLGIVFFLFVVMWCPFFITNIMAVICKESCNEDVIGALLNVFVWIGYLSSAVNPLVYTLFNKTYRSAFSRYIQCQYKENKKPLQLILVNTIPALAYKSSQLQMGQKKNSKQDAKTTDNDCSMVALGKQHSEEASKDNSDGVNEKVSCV
Sequence of Muscarinic acetylcholine receptor M1 (Homo sapiens) (P11229 whole entry, looked up): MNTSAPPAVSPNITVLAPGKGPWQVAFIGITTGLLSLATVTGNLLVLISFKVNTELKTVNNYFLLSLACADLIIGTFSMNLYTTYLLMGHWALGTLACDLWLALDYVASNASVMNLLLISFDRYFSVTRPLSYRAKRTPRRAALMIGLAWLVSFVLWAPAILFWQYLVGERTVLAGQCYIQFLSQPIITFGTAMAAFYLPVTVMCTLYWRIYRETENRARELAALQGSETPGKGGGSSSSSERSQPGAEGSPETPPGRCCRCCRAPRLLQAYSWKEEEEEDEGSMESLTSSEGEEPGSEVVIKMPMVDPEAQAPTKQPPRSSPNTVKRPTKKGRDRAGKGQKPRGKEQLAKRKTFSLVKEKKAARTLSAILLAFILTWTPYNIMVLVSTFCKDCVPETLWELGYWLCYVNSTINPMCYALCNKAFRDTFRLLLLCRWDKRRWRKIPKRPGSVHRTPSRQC
Sequence of KiSS-1 receptor (Homo sapiens) (Q969F8 whole entry, looked up): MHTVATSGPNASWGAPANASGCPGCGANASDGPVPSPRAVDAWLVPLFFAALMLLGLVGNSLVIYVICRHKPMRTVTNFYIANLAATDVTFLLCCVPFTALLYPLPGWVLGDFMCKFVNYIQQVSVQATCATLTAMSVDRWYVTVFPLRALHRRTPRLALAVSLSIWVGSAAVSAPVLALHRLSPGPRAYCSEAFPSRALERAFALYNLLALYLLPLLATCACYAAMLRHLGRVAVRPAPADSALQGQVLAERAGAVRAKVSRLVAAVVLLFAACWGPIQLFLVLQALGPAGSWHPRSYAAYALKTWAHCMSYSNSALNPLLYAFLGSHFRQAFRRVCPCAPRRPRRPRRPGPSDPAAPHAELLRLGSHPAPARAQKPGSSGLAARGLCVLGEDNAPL
Sequence of D(2) dopamine receptor (Homo sapiens) (P14416 whole entry, looked up): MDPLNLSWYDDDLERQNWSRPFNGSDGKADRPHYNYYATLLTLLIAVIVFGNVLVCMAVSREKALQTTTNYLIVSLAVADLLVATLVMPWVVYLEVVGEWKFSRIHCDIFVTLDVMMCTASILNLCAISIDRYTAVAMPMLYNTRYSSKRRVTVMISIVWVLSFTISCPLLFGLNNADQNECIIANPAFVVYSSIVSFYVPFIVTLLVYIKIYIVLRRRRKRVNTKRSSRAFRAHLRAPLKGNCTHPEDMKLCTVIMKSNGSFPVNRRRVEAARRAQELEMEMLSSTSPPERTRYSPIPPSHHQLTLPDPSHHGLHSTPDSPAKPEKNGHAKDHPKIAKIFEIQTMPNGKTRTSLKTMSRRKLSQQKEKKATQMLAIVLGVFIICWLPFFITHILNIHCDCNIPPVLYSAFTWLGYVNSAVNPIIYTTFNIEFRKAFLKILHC
Sequence of Gonadotropin-releasing hormone receptor (Homo sapiens) (P30968 whole entry, looked up): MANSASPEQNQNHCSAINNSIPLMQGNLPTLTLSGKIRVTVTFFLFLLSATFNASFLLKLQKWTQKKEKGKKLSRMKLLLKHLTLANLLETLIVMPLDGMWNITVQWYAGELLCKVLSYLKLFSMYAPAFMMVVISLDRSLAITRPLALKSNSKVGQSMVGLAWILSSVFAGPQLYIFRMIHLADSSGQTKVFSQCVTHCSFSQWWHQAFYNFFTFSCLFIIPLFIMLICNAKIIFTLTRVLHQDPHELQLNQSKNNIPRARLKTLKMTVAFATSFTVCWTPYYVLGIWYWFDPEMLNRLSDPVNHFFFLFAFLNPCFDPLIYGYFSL

Compound	Potency [1]	Potency [2]	outcome [3]	outcome [4]	Potency [5]	Potency [6]	Potency [7]	Potency [8]	Potency [9]	Potency [10]	Potency [11]	Potency [12]	Potency [13]	Potency [14]	Potency [15]	Potency [16]	Potency [17]	Potency [18]	Potency [19]	Potency [20]
CC(C)C[C@H](NC(=O)OCC1c2ccccc2-c2ccccc21)C(=O)O	inactive	inactive	inactive	inactive	inactive	inactive	inactive	inactive	inactive	inactive	inactive	inactive	inactive	inactive	inactive	–	–	–	–	–
CCCC(=O)c1cc(O)c(O)cc1O	9.69 µM (active)	inactive	inactive	inactive	inactive	inactive	inactive	–	–	inactive	–	–	–	–	–	inactive	–	–	–	–
CN1CCN(C2=Nc3cc(F)ccc3Cc3ccccc32)CC1	inactive	inactive	inactive	inactive	inactive	inactive	inactive	–	inactive	–	–	29.8 µM (active)	–	–	inactive	0.0231 µM (active)	inactive	inactive	inactive	inactive
CO[Si](CCCNc1ccccc1)(OC)OC	inactive	inactive	inactive	inactive	inactive	inactive	inactive	inactive	inactive	inactive	inactive	inactive	–	inactive	inactive	inactive	–	inactive	inactive	inactive
COc1ccccc1Oc1c(NS(=O)(=O)c2ccc(C(C)(C)C)cc2)nc(-c2ncccn2)nc1OCCO	inactive	inactive	inactive	inactive	inactive	inactive	inactive	–	inactive	inactive	inactive	inactive	inactive	–	inactive	inactive	–	inactive	–	inactive
CCN1CCC[C@H]1CNC(=O)c1cc(S(N)(=O)=O)ccc1OC	inactive	inactive	inactive	inactive	inactive	inactive	inactive	–	–	–	–	inactive	inactive	–	–	–	inactive	inactive	inactive	inactive
NS(=O)(=O)c1cc(C(=O)O)cc(N2CCCC2)c1Oc1ccccc1	inactive	inactive	inactive	inactive	inactive	inactive	inactive	–	inactive	inactive	–	inactive	inactive	inactive	inactive	inactive	inactive	inactive	inactive	inactive
Nc1ccc2cc(S(=O)(=O)O)cc(O)c2c1	inactive	inactive	inactive	inactive	inactive	inactive	inactive	inactive	–	inactive	inactive	–	–	–	–	inactive	inactive	–	–	inactive
C/C=C/C(=O)OCC(C)C	inactive	inactive	inactive	inactive	inactive	inactive	inactive	inactive	inactive	–	inactive	inactive	–	inactive	inactive	inactive	inactive	–	inactive	inactive
NC12CC3CC(CC(C3)C1)C2	inactive	inactive	inactive	inactive	inactive	inactive	–	inactive	–	–	–	inactive	inactive	inactive	inactive	–	inactive	inactive	inactive	inactive
CCOc1cccc(N)c1	inactive	inactive	inactive	inactive	inactive	inactive	inactive	inactive	inactive	inactive	inactive	inactive	–	inactive	inactive	inactive	–	inactive	inactive	inactive
CCOC(=O)C(=O)c1csc(NC=O)n1	inactive	inactive	inactive	inactive	inactive	inactive	inactive	–	–	–	inactive	inactive	inactive	inactive	inactive	inactive	inactive	inactive	inactive	inactive
COCCCCCCCCOCCC[Si](C)(O[Si](C)(C)C)O[Si](C)(C)C	61.1 µM (active)	inactive	inactive	inactive	inactive	inactive	inactive	inactive	inactive	inactive	inactive	inactive	–	inactive	inactive	–	inactive	–	–	–
CC(C)=CCC/C(C)=C/CC/C(C)=C/CO	inactive	inactive	inactive	inactive	inactive	inactive	inactive	inactive	inactive	inactive	inactive	inactive	–	inactive	inactive	inactive	inactive	–	inactive	–
CC1(C)OC(=O)Nc2ccc(Br)cc21	inactive	inactive	inactive	inactive	inactive	inactive	inactive	inactive	inactive	inactive	inactive	inactive	–	inactive	inactive	inactive	–	inactive	inactive	–
Nc1ccc(S(=O)(=O)Nc2ccccn2)cc1	inactive	inactive	inactive	inactive	inactive	–	inactive	inactive	inactive	inactive	inactive	inactive	inactive	inactive	inactive	–	inactive	inactive	inactive	inactive
CCCCCCCCCCCC(C)=O	inactive	inactive	inactive	inactive	inactive	inactive	inactive	–	inactive	inactive	inactive	inactive	inactive	inactive	inactive	inactive	inactive	inactive	inactive	inactive
